JMJD2A Tudor: inhibitors of human JMJD2A Tudor domain | AlphaScreen JMJD2A-Tudor / H3K4me3 peptide binding | Potency, µM (top dose mostly 114 µM), most hits filed as inhibitors | 390,000 tested, 4.4% active | AID 504339; also: nearly all actives have a fitted effect of over 50% in size
HP1b binding inh: blocks HP1-beta chromodomain binding to methylated histone tails; P83916; AlphaScreen HP1-beta / biotin-H3K9me3 peptide binding; Potency, µM (highest dose often 114 µM), usual class: inhibitors; 390,000 tested, 0.56% active; AID 540317; also: nearly all actives have a fitted effect of over 70% in size
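AlphaScreen: HP1-beta (50 nM) preformed 30 min with biotin-H3(1-18)K9me3 peptide (50 nM) in PBS pH 7.4, 0.01% Tween-20. Compound added for 30 min at RT, then streptavidin donor/nickel chelate acceptor beads (10 ug/mL) for 30 min.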
BAZ2B block: BAZ2B (human) inhibition. Q9UIF8. AlphaScreen BAZ2B-H3K14Ac peptide displacement. Potency, µM (doses to about 114 µM), hits mostly inhibitors. 360,000 tested, 4.4% active. AID 504333; also: nearly all actives have a fitted effect of over 60% in size
Target sequence (Q9UIF8 whole entry, looked up): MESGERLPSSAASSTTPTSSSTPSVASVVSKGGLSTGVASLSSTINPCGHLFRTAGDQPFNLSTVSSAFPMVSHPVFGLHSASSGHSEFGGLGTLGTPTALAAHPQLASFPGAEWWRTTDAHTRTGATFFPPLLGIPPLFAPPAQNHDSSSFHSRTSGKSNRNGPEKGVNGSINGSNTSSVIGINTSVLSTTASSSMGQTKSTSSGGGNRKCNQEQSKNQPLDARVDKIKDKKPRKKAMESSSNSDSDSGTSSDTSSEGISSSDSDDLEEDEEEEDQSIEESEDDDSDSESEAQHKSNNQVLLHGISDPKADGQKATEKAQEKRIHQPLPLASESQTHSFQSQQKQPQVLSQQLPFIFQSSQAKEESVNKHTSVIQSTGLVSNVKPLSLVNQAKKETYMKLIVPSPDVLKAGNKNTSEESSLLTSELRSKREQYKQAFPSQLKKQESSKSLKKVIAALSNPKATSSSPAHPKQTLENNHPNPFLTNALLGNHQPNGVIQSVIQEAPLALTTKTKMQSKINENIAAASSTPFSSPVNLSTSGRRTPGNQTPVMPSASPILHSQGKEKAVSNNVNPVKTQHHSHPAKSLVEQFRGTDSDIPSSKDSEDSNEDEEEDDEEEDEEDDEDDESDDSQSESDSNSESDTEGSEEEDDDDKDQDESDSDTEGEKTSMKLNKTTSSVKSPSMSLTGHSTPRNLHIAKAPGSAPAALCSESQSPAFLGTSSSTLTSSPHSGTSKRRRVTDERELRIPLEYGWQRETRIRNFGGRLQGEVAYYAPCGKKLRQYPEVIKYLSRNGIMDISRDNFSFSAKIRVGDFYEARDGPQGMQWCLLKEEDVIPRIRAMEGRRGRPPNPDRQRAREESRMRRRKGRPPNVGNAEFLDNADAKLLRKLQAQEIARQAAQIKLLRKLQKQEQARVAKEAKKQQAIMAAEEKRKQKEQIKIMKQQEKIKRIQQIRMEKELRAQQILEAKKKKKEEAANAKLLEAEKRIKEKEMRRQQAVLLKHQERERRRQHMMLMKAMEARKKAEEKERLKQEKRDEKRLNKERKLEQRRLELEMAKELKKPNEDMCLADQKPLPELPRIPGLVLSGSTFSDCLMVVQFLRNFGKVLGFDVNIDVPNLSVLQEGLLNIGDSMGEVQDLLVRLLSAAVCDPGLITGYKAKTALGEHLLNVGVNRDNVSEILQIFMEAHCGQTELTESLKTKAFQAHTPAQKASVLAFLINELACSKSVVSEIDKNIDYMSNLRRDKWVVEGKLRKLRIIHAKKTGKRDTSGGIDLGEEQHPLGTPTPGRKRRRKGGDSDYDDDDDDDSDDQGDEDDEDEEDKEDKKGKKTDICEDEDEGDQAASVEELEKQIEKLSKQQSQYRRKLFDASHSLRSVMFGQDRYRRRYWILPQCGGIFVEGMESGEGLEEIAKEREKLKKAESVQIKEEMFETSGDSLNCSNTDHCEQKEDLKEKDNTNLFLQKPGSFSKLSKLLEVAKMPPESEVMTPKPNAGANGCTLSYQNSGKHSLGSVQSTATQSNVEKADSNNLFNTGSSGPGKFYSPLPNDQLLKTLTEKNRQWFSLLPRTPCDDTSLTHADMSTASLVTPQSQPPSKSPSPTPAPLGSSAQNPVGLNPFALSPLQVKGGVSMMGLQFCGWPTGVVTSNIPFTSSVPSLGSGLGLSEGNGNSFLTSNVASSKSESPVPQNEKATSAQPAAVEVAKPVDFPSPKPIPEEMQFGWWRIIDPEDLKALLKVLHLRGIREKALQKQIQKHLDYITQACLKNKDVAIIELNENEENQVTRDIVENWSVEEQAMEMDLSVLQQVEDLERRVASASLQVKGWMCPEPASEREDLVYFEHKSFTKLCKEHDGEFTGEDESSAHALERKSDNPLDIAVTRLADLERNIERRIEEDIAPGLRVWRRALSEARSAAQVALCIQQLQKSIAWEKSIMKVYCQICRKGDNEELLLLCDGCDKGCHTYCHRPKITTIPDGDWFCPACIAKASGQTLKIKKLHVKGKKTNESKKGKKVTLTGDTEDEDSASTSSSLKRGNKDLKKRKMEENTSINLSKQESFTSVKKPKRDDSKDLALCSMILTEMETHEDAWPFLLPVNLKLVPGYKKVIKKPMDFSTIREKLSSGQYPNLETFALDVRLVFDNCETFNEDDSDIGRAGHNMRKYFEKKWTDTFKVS
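AlphaScreen luminescence quantifies BAZ2B engagement of H3K14Ac peptide; the protein and biotinylated peptide are both at 50 nM final, buffer PBS pH 7.4 with 0.01% Tween-20, all steps at room temperature.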
G9a inh: inhibitors of human histone lysine methyltransferase G9a. Potency, µM (series often up to 102 µM), hits mostly inhibitors. Q96KQ7. AID 504332. G9a H3K9 monomethylation, AlphaScreen, 2 h. 350,000 tested, 8.8% active; also: nearly all actives have a fitted effect of over 75% in size
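Quantitative HTS format: methyltransferase activity on a biotin-tagged H3K9 peptide is measured by AlphaScreen, using a rabbit anti-monomethyl-H3K9 antibody with streptavidin donor and anti-IgG acceptor beads. Final levels are 20 nM enzyme, 500 nM peptide, 20 uM SAM; 2 h RT.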
PLK1 PBD block: blocks phosphopeptide binding to human PLK1 polo-box domain. Plk1 PBD binding of FITC phosphopeptide, fluorescence polarization. Potency, µM, most hits filed as inhibitors. 360,000 tested, 2.8% active; also: series mostly up to about 57 µM; nearly all actives have a fitted effect of over 65% in size
PI5P4K alpha inh: PI5P4K alpha (human) kinase inhibition. PI5P4Kalpha enzyme, ADP-Glo luminescence, 60 min; hits give low values. max response, %. 330,000 tested, 1.2% active. AID 652105; active = max response of -50% or lower; inconclusive = between -30% and -50%; inactive = -30% or higher; also: value at the top dose of about 77 µM
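Compounds were pin-transferred onto PI5P4Kalpha and substrate in HEPES pH 7.4 buffer with EGTA, CHAPS and 5% DMSO. ATP (5 microM final) started the reaction, which ran 60 minutes at room temperature before ADP-Glo detection.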
Hits are given with their value; . = inactive; ? = inconclusive; / = no result given; [ ] = dose if it differs, or a comment. Shown are actives, neighbours in structure and some others; about 12% of the full set was active somewhere. Unless noted, calls follow the shape of the dose curve; as a rule, active = well fitted curve in the direction sought with a large enough effect; inconclusive = small, poorly fitted or top-dose-only effect, or another doubt; inactive = no such curve, though single readings can be large; an effect the other way counts as inactive or inconclusive.

SMILES	JMJD2A Tudor	HP1b binding inh	BAZ2B block	G9a inh	PLK1 PBD block	PI5P4K alpha inh
Cc1ccc(C2=NNC3(CCOC(C)(C)C3)S2)cc1 (stereo not given)	?	.	.	28.2µM	.	?
COc1cc(C2CC(=O)Nc3c2c(C)nn3-c2nncc(-c3ccccc3)n2)cc(OC)c1OC (stereo not given)	.	.	.	.	/	/
CCn1c(Cc2cccn2C)nnc1SCC(=O)c1ccc(C)cc1	?	.	50µM	?	.	.
CN(Cc1cccnc1)C(=O)CC1C(=O)NCCN1CC(c1ccccc1)c1ccccc1 (stereo not given)	.	.	.	.	.	.
CN1CCN(c2ccc(NC(=O)COc3ccc4ccccc4c3)cc2)CC1	.	.	.	35µM	.	.
COc1ccc(C(=O)C2CCCN(C(=O)Cn3ccc(C)n3)C2)cc1OC (stereo not given)	.	.	.	.[0.501 µM]	.	.
COCCNC(=O)C1(C)CCCN(Cc2cc(-c3ccccc3)on2)C1 (stereo not given)	/	/	/	/	.	.
Cc1cc(NC(=O)CN(C)CCOc2ccccc2)ccc1Br	0.794µM	?	35.5µM	.	.	.
Cn1c(=O)n(C)c2cc(N3CCOCC3)c(NS(=O)(=O)c3cccc(C#N)c3)cc21	50µM	?	22µM	6.3µM	/	/
COc1ccccc1CN1CCCC2(CCN(C(=O)c3ccncc3)CC2)C1	/	/	/	.[12.7 µM]	/	/
CN1CCN(c2ncc3nc(-c4ccc(Cl)cc4)c(=O)n(Cc4ccc(F)cc4)c3n2)CC1	/	/	/	.[0.501 µM]	/	/
COc1ccc(NC(C)=O)cc1NS(=O)(=O)c1cn(C)c(=O)n(C)c1=O	.	.	79µM	.	.	.
Cc1csc2nc(CNS(=O)(=O)c3ccc4c(c3)OCCO4)cn12	.	.	.	?	.	.
COc1cccc(-c2cncnc2NCc2cccc(C)c2)c1	/	/	/	.[0.501 µM]	/	/
COC(=O)C(NS(=O)(=O)CCl)C(C)C (stereo not given)	.	.	/	/	/	/
O=C(CSc1nc2c(c(=O)[nH]1)CCCC2)Nc1cccc(O)c1	.	.	.	?	/	/
CSc1nn(CC(=O)Nc2cc(C)ccc2C)c(N)c1S(=O)(=O)c1ccccc1	.	.	.	.	/	/
O=S1(=O)CC(N2CC=CC2)CN1Cc1cn(Cc2ccccc2)nn1 (stereo not given)	/	/	/	/	.	.
OC(CNc1ccccc1)COc1ccc(OCC(O)CNc2ccccc2)cc1 (stereo not given)	50.1µM	.	50.1µM	?	.	.
COc1ccc(C(=O)NC(=S)N2CCC(C)CC2)cc1Br	?	.	?	.	.	.
CCCCc1n[nH]c(=S)n1Cc1ccc(Cl)cc1	?	.	.	3.5µM	.	.
COc1ccc(Nc2cc(Nc3ccccc3)ncn2)cc1	.	.	.	.	.	/
COc1ccc(N2C(=O)CC(NCCNc3ccc([N+](=O)[O-])cn3)C2=O)cc1 (stereo not given)	.	.	.	6.3µM	.	.
CC1=C/C(=N\OS(=O)(=O)c2ccccc2)C(C(C)C)=CC1=O	?	?	35µM	8.9µM	.	.
COc1ccc(NC(=S)NC(=O)/C=C/c2ccco2)c(OC)c1	?	.	.	.[0.501 µM]	.	.
SMILES	JMJD2A Tudor	HP1b binding inh	BAZ2B block	G9a inh	PLK1 PBD block	PI5P4K alpha inh
CS(=O)(=O)c1ccc(C(=O)OCC(=O)N2CCCC2)cc1[N+](=O)[O-]	.	.	/	/	/	/
O=C(O)CC(C(=O)O)c1ccc(OCCCCOc2ccc(C(CC(=O)O)C(=O)O)cc2)cc1 (stereo not given)	?	.	.	79µM	.	.
COc1ccccc1C(CC(=O)O)NS(=O)(=O)c1ccc2c(c1)N(C(C)=O)CC(C)O2 (stereo not given)	.	.	.	/	.	.
CCc1cc(C(c2ccncc2)N2CCN(C)CC2)c(NC(=O)c2ccccc2)s1 (stereo not given)	.	.	?	40µM	.	.
O=C1N=C(N2CCN(c3ccccc3)CC2)S/C1=C/c1ccco1	?	.	44.7µM	50.1µM	.	.
COc1cc2ccccc2cc1C(=O)N1CCN(c2nc3c(F)cc(F)cc3s2)CC1	.	.	.	.	/	/
Cc1ccccc1CNC(=O)CC1C(=O)NCCN1CC1CCCCC1 (stereo not given)	.	.	.	?	.	.
COc1cc(OC)c(CN2CCC(Cc3ccccc3)CC2)cc1Br	25µM	.	56µM	/	.	.
CC(=O)Nc1ccc(Nc2nc(-c3c(C)nc4ccccn34)cs2)cc1	79.4µM	.	/	/	.	.
CC(=O)c1cc(CC=C(C)C)c(O)cc1O	.[11.4 µM]	.	.	.	30µM	.
CC(=O)c1cccc(NC(=O)c2sc3nc4n(c(=O)c3c2C)CCCC4)c1	?	.	.	.	23.8µM	.
N#Cc1c(NC(=O)c2ccccc2)sc2c1CCCCC2	.	.	.	.	.	.
Cc1nc(N2CCCCC2)c2c(C)c(C(=O)Nc3ccc4c(c3)OCCO4)sc2n1	.	.	.	.	.	.
CC(=O)c1sc(NC(=O)c2ccc(Cn3cc(Br)cn3)o2)nc1C	.	.	.	45µM	.	?
O=C(O)CNS(=O)(=O)c1ccc2c(c1)C(=O)c1cc(S(=O)(=O)NCC(=O)O)ccc1-2	.	.	.	45µM	.	.
CCCN1C(=O)/C(=C/c2ccc(C)o2)SC1=Nc1ccc(OCC)cc1	?	.	?	?	.	.
O=C(C[n+]1ccccc1)N/N=C/c1cc(Br)cc(Br)c1O	22µM	.	10µM	.	.	.
CN(C(=O)CSc1nnc(-c2ccc(F)cc2)c2ccccc12)C1CCS(=O)(=O)C1 (stereo not given)	.	.	?	22.4µM	?	?
O=C(CCC(=O)N1CCN(c2ccccc2F)CC1)c1ccc(F)cc1	.	.	.	/	.	.
COc1ccc(C(=O)N/C(=C/c2ccccc2F)C(=O)NCCN2CCOCC2)cc1OC	.	.	.	.	21µM	.
CC(C)(C)c1ccc(C(=O)Nc2ccc(-c3nc4cc(Cl)ccc4o3)cc2)cc1	.	.	.	.	/	/
Cc1ccc(Cn2ncc3c(N4CCN(Cc5ccc(Cl)cc5)CC4)ncnc32)cc1	.	.	.	35µM	.	.
NC(Cc1ccc2nonc2c1)C(=O)O (stereo not given)	8.91µM	.	79.4µM	12.6µM	.	.
COc1ccc(N2CCN(CC(O)COc3ccccc3[N+](=O)[O-])CC2)cc1 (stereo not given)	28µM	?	?	?	.	.
OC(CNCCc1ccc(Cl)cc1)COCc1ccco1 (stereo not given)	7.08µM	?	?	22.4µM	.	.
C=CCn1c(-c2c[nH]c3ccccc23)n[nH]c1=S	6.3µM	.	.	4µM	.	.
CNc1ccc(Br)cc(C(=O)/C=C/c2cc(OC)ccc2OC)c1=O	25µM	.	28µM	4.5µM	.	.

Assay outcomes as filed in PubChem.
